Source: PubChem BioAssay (NCI)
The panel holds about 83,000 compounds, 20% with a hit somewhere; the sample as a whole holds those more often.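 Treatment: one concentration, 48 hours, 96-well format. Scoring: percent growth, with anything below 10 considered active.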 Unmarked numbers belong to inactive results. Calls of active or inactive are those of the source.

Experiments:
Test in all cases: NCI-60 one-dose screen, 48 h (100 = growth as untreated, 0 = no growth, -100 = all killed)
Details in all cases: 10 µM unless noted
T-47D breast = test system: T-47D breast
BT-549 breast = test system: BT-549 breast
MDA-MB-435 melanoma = test system: MDA-MB-435 melanoma
SW-620 colon = test system: SW-620 colon
MCF7 breast = test system: MCF7 breast
HCT-116 colon = test system: HCT-116 colon
HCC-2998 colon = test system: HCC-2998 colon
KM12 colon = test system: KM12 colon

Row | SMILES | growth (T-47D breast) | growth (BT-549 breast) | growth (MDA-MB-435 melanoma) | growth (SW-620 colon) | growth (MCF7 breast) | growth (HCT-116 colon) | growth (HCC-2998 colon) | growth (KM12 colon)
1 | CC([C@H]1CCC2C3CCC4C(=O)C(NC=O)=CC[C@]4(C)C3CC[C@@]21C)N(C)C (some centres not stated) | -12.7% (active) | 49.5% | -26% (active) | -48.5% (active) | 17.3% | -7.83% (active) | 19% | 17.8%
2 | Cc1cc(=O)[nH]c(=O)n1Cc1cn(-c2c3ccccc3nc3ccccc23)nn1 | -5.49% (active) | 90% | 95.6% | 83.9% | 2.54% (active) | 63.1% | 62.5% | 98.6%
3 | COc1cc(Nc2cn[nH]c2-c2ccc(Cl)cc2)cc(OC)c1OC | 23.4% | 46.5% | -37.1% (active) | 19.3% | 20.7% | 20.7% | -28.5% (active) | 20.2%
4 | CN(C)CCS(=O)(=O)Nc1cc(-c2ccc3ncc(C#N)c(Nc4ccc(F)c(Cl)c4)c3c2)cnc1Cl | -30.5% (active) | -60.2% (active) | -76.8% (active) | -11.1% (active) | 0.35% (active) | -51.6% (active) | -83.3% (active) | -25.4% (active)
5 | CCOC(=O)c1c(C)oc2ncnc(N3CCN(C(=O)COc4ccc(C(C)(C)C)cc4)CC3)c12 | 47.7% | 54.3% | 99.8% | 99.8% | 83% | 75.2% | 104% | 89.9%
6 | CN1CCN(Cc2ccc(NC(=O)c3cncc(C#Cc4cnccc4C#N)c3)cc2C(F)(F)F)CC1 | 93.5% | 76.5% | 42% | 50.7% | 42.5% | 24% | 50.8% | 22.3%
7 | NC[C@@H]1O[C@H](O[C@@H]2[C@@H](CO)OC(O[C@@H]3[C@@H](O)[C@H](N)C[C@H](N)[C@H]3OC3O[C@H](CN)[C@@H](O)[C@H](O)[C@H]3N)[C@@H]2O)[C@H](N)[C@@H](O)[C@@H]1O (some centres not stated) | 115% | 109% | 102% | 109% | 103% | 102% | 108% | 110%
8 | C=C(C)[C@@H]1CC[C@]2(N=C=O)CC[C@]3(C)[C@H](CC[C@@H]4[C@@]5(C)Cc6c([nH]c7ccccc67)C(C)(C)[C@@H]5CC[C@]43C)[C@@H]12 | 62.4% | 84.3% | 86.4% | 78% | 39.5% | 11.6% | 98.4% | 70.5%
9 | CCCCCCNC(=O)Oc1ccc(/C(=C(\C)c2ccc(Cl)cc2)c2ccc(OCCCN(C)C)cc2)cc1 | 61.1% | 90.6% | 72.4% | 87.9% | 25.2% | 36.9% | 82.3% | 59.6%
10 | O=C(Nc1ccc(Cl)cc1F)c1ccccc1O | 29.9% | 24.9% | 41.3% | 60.4% | 47.6% | 34.6% | 77.1% | 54.4%
11 | COC1=C(C)C(=O)c2c(c(CCCl)c3n2CCC3O)C1=O (configuration not stated) | 81.2% | -30.4% (active) | -72.7% (active) | 8.6% (active) | -14.2% (active) | 9.41% (active) | -39.1% (active) | 0.859% (active)
12 | CC(=O)O.CN1[CH-]N(Cc2ccc(C#N)cc2)c2ccccc21.[Ag+] | 69.7% | 102% | 106% | 57.9% | 97% | 105% | 113% | 86.9%
13 | CCN1C(=O)N(CC)C2Nn3c(s/c(=C4\C(=O)N(CC(C)C)c5ccccc54)c3=O)=NC21 (configuration not stated) | 46% | 52.7% | -45.9% (active) | 35.7% | 26.1% | 14.4% | 76.5% | 31.9%
14 | CCN(CC)CCCNc1nc2ccccc2c2c(=O)c3cc(Cl)ccc3sc12 | 61.3% | 91.2% | -4.23% (active) | 14.3% | 44.4% | 20.2% | 26.5% | 27%
15 | CCCCCCCCCCCCCCCCCC1OCC(COC(=O)O[C@]2(CC)C(=O)OCc3c2cc2n(c3=O)Cc3cc4ccccc4nc3-2)O1 (some centres not stated) | 64.6% | 80% | 92.6% | 57.1% | 44.4% | 66.8% | 84.7% | 94.8%
16 | Oc1ccc(-c2nc3ccc4[nH]ncc4c3c3c2CCCC3)c2cccnc12 | 15.1% | -12.9% (active) | -7.42% (active) | 7.64% (active) | 2.05% (active) | 2.74% (active) | 5.08% (active) | 2.51% (active)
17 | NC1=C(c2nn[nH]n2)C(c2ccccc2Cl)c2ccc3ccccc3c2O1 (configuration not stated) | 69.3% | 93.1% | -10.3% (active) | 48.8% | 41.3% | 63.1% | 98.6% | 60.4%
18 | CCCCOc1ccc(/C=N/NC(N)=S)cc1 | 23.8% | 73.6% | 85.5% | 73.3% | 61.7% | 67.8% | 79.7% | 69.2%
19 | COc1ccc2c(c1)/C(=C/c1sc(=S)n(Cc3ccco3)c1O)C=N2 | 45.3% | 7.24% (active) | -32.7% (active) | 28.1% | 21.8% | 11.9% | 44.7% | 23.9%
20 | O=C(O)c1cn(C2CC2)c2cc(N3CCN(C(=O)Nc4nc(-c5ccc(Cl)cc5)cs4)CC3)c(F)cc2c1=O | 5.75% (active) | 0.292% (active) | 9.36% (active) | 20.2% | 2.95% (active) | 14.8% | 30.6% | 8.97% (active)
21 | CC(C)c1cc(C(C)C)c(S(=O)(=O)Oc2ccc(NC(=O)c3ccc(Cl)cc3)cc2)c(C(C)C)c1 | 7.98% (active) | 20.4% | 41.4% | 21.7% | 16.3% | 8.78% (active) | 26.3% | 18.4%
22 | Cc1ccc(-c2nc3c(c(-c4ccccc4)nn3-c3ccccc3)c(-c3ccc(O)cc3)c2C#N)cc1 | 61.2% | 76.8% | 64.5% | 62.8% | 26.4% | 42.4% | 95.3% | 55.9%
23 | COc1ccc(-c2nc3sc(-c4ccccc4)cn3n2)cc1 | 34.6% | 73.3% | -8.6% (active) | 35.1% | 25.1% | 40% | 77.3% | 29.5%
24 | O=C(CCc1nnc(-c2c(Cl)cccc2Cl)o1)c1nc2ccccc2[nH]1 | 52% | 56.3% | -0.531% (active) | 35.8% | 44.7% | 22.1% | 65.9% | 28.7%
25 | CC(=O)N1N=C(c2ccc(Nc3nc(Nc4ccc(F)cc4)nc(Nc4ccc(Cl)cc4)n3)cc2)CC1c1ccc(Cl)cc1 (configuration not stated) | 68.1% | 122% | 115% | 105% | 91% | 86.4% | 96.8% | 108%
26 | CCCCNC(=O)Oc1ccc(/C(=C(\C)c2ccc(Cl)cc2)c2ccc(OCCN3CCCCC3)cc2)cc1 | 47% | 86.5% | 74.2% | 83.6% | 32.3% | 53.6% | 87.8% | 67.1%
27 | O=C(/C=C/c1sc(Cl)nc1Cl)c1ccc(F)cc1 | 83.7% | 103% | 101% | 24.7% | 14.4% | 39.4% | 30.4% | 60.8%
28 | COc1cc(C2CC(c3ccc(SC)cc3)=NN2C(C)=O)cc(OC)c1OC (configuration not stated) | 72.1% | 36.4% | -28.5% (active) | 38.5% | 41.9% | 41.5% | 61% | 39.4%
29 | Cc1cc2[nH]c(=O)c3c4ncccc4cn3c2cc1C | 56.5% | 105% | 11.1% | -26.9% (active) | 11.6% | -77.1% (active) | 13.7% | 25.1%
